# A selection: hits, their analogues and other compounds. The true share with any hit is near 6.6%.
# DPM-DC inhibit – S. pneumoniae DPM-DC inhibitors, primary screen, biochemical, PK/LDH-coupled NADH fluorescence | diphosphomevalonate decarboxylase (Streptococcus pneumoniae D39) | purified DPM-DC | calls only at 10 µM | hit rate 0.49% among 65,000;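 active = the 320 compounds with the highest percent inhibition in the single-dose primary screen, excluding strongly autofluorescent ones, cut at about 32% in these data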;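 note: kinetic rate of NADH fluorescence loss reporting ADP formed by the decarboxylase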
# PMK inhibit – S. pneumoniae PMK inhibitors, primary screen, biochemical, mevalonate pathway, pilot trial included; phosphomevalonate kinase (Streptococcus pneumoniae D39); inhibition, % at 10 µM; AID 539, 2006; hit rate 0.49% among 65,000; purified PMK, PK/LDH-coupled NADH absorbance 340 nm;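 active = top-ranked compounds by inhibition in the single 10 µM screen, taking a fixed number of the strongest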;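 note: 0% = full reaction with DMSO carrier and 100% = background rate without enzyme reaction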
# MK inhibit – S. pneumoniae MK inhibitors, primary screen, biochemical, PK/LDH-coupled NADH absorbance; mevalonate kinase [Streptococcus pneumoniae D39]; purified MK, PK/LDH-coupled NADH absorbance 340 nm; inhibition, % at 10 µM; hit rate 0.48% among 65,000;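 active = ranked among the strongest by inhibition in the single 10 µM screen, a fixed top-ranked set picked for dose follow-up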
# Fluor 339 460 – intrinsic fluorescence of library compounds, ex339/em460 – biochemical, MLSMR library, data from DPM-DC assay, artefact control, profiling panel | hit rate 5.5% among 65,000 | AID 709, 2007 | compound autofluorescence, ex339/em460 nm, NADH buffer; active compounds read high; 1 = no-compound wells, NADH background | fluorescence fold increase at 10 µM;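 active = at 10 µM, mean starting fluorescence two-fold or more over control wells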;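 note: signal is the first read of a kinetic run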
# NADH coupling – inhibitors of PK/LDH coupling enzymes, profiling panel, artefact control, biochemical, MLSMR library | IC50, µM (doses to about 10 µM), for inactives: at the highest dose inhibition | AID 774, 2007 | hit rate 0.02% among 65,000 | coupled PK/LDH NADH assays, four targets;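 active = single-dose screening hits from any of four coupled enzyme assays that gave an IC50 when retested across doses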;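 note: the DPM-DC format reads NADH fluorescence rather than 340 nm absorbance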
# * hit, by the source's call; i = inactive; . = no result given; + = active, no number.
SMILES,DPM-DC inhibit,PMK inhibit,MK inhibit,Fluor 339 460,NADH coupling
CCOCCCNS(=O)(=O)c1ccc(NC(=O)c2ccccc2)cc1,i,1,9,1,5%
N=C1C(c2nc3ccccc3c(=O)[nH]2)=C(O)CN1CCO,i,15,0,1.9,10%
O=C(CN1CCCC1)N1CCCc2c1c(=O)oc1ccc(OCc3ccccc3)cc21,+,4,0,3*,12%
COCCn1cc(C(=O)N2CCCC(C)C2)c2c3ccccc3n(C)c2c1=O (stereo unspecified),.,12,8,4.5*,10%
Cc1cc(C)n(-c2nc(NCCCO)c3c4c(sc3n2)CCCC4)n1,i,7,0,2.6*,8%
CCOC(=O)C1=C(C)NC(=O)NC1c1cc(Br)c(O)c(OC)c1 (stereo unspecified),i,8,10,0.78,13%
Cc1ccc(-c2c(C#N)c(N)nc3c2CCCCCC3)o1,.,6,2,2.2*,4%
c1ccc2c(-n3cccn3)cccc2c1,i,8,8,1.1,5%
Cc1cc(OC(=O)CNC(=O)OC(C)(C)C)c2c(C)cc(=O)oc2c1,i,11,12,0.96,15%
CCN1CC=C2C(C#N)=C(N)C(C#N)(C#N)C(c3cc(Cl)ccc3Cl)C2C1 (stereo unspecified),i,12,3,2.9*,12%
COc1ccc(C2/C(=C(/O)c3ccccc3)C(=O)C(=O)N2CC(C)O)c(OC)c1 (stereo unspecified),i,9,8,1.1,6%
O=C(OCC(F)(F)C(F)F)c1ccccc1C(=O)Oc1ccc(F)cc1F,i,14,5,1.1,6%
Cc1c(NC(=O)c2ccc3c(c2)OCO3)cccc1-c1nc2ccccc2o1,i,11,4,1.1,5%
C=CCN=C(NC#N)SCc1ccccc1Cl,i,7,0,1.1,2%
O=C(OCCN(C1=NS(=O)(=O)c2ccccc21)c1ccc(Cl)cc1)c1ccco1,i,15,2,1.1,6%
CCOC(=O)CSCc1nc(-c2ccc(Cl)cc2)oc1C,i,0,3,1.1,1%
c1csc(-c2cnc3ccccc3n2)c1,.,7,2,3.6*,5%
O=C(NCc1ccccc1)C1CCN(S(=O)(=O)c2cccc3cccnc23)CC1,i,2,3,1,3%
Cc1ccc(C)c(N(CC(=O)NC2CCCC2)C(=O)CCCC(=O)Nc2ccccn2)c1,i,48*,0,1,6%
Cc1ccc(S(=O)(=O)n2nc(-c3cccnc3)nc2N)cc1,i,3,9,1.1,4%
COc1cc(S(=O)(=O)N2CCN(C)CC2)ccc1Cl,i,6,9,1.1,5%
CCCOc1ccc2oc(=O)c3c(c2c1)CCCN3C(=O)CN1CCN(c2ncccn2)CC1,i,8,15,1.9,15%
CCN(CC)CCCN(Cc1cc2cc3c(cc2[nH]c1=O)OCO3)C(=O)Nc1ccccc1OC,+,5,7,2.8*,15%
Cc1ccc(-c2cc(C(F)(F)F)c(C#N)c(SCCC#N)n2)o1,.,2,8,3.7*,5%
CCCN(S(=O)(=O)c1ccc(OCC)cc1)S(=O)(=O)c1cccs1,i,10,0,1.1,1%
SMILES,DPM-DC inhibit,PMK inhibit,MK inhibit,Fluor 339 460,NADH coupling
Cn1c(C2=C(O)CN(c3ccc4c(c3)OCCO4)C2=N)nc2ccccc21,i,9,10,1.1,6%
CCc1ccc(C2C3=C(CC(C)(C)CC3=O)Nc3c2c(=O)[nH]c2nc(C)nn32)cc1 (stereo unspecified),.,0,0,3.4*,0%
Cc1nn(-c2ccccc2)c2sc(C(=O)O)cc12,i,1,7,1.1,3%
CCOc1ccccc1NC(=O)CCSc1nc2n[nH]c(C)c2c(=N)n1-c1ccccc1Cl,i,21,8,1.3,13%
COc1ccc2c(c1)c(C(O)CN1CCN(Cc3ccc4c(c3)OCO4)CC1)c(C)n2C (stereo unspecified),i,6,11,1.2,6%
O=C(NC1CCCCC1)N(CCN1CCCC1)Cc1cc2cc3c(cc2[nH]c1=O)OCCO3,+,14,0,3.6*,19%
O=C(NCc1ccco1)c1cnn2c(C(F)F)cc(-c3ccccc3)nc12,i,4,11,2.1*,12%
N#C/C(=C(/O)COC(=O)CCc1ccc(S(=O)(=O)N2CCOCC2)cc1)c1nc2ccccc2[nH]1,i,20,75*,1.5,34%
CC(C)c1nc2oc3c(NCc4cccnc4)ncnc3c2c2c1CCC2,i,12,5,2.1*,8%
CN1CCN(c2ccccc2NC(=O)C(Cc2ccccc2)n2cccc2)CC1 (stereo unspecified),i,19,0,1.1,6%
CCOC(=O)c1sc(=NC(=O)c2ccc(S(=O)(=O)N3CC(C)OC(C)C3)cc2)n(C)c1C (stereo unspecified),i,17,11,3.9*,9%
COC(=O)c1ccsc1NC(=O)c1ccc2c(c1)OCCO2,.,7,5,2.1*,6%
Cn1cc(C(=O)N2CCN(C(=O)c3ccco3)CC2)c2c3ccccc3n(C)c2c1=O,i,16,0,3.5*,12%
Cc1ccccc1Cn1cc(NC(=O)c2cc3nc(-c4ccco4)cc(C(F)(F)F)n3n2)cn1,+,14,13,3*,23%
O=c1[nH]cnc2c1oc1ccccc12,i,15,5,1.1,7%
COc1ccc(C(c2nnnn2Cc2ccc(F)cc2)N2CCN(c3ccccc3)CC2)cc1 (stereo unspecified),i,15,8,1.1,8%
Cc1ccc(S(=O)(=O)c2c(N)n(CC3CCOC3)c3nc4ccccc4nc23)cc1 (stereo unspecified),.,15,2,2.1*,9%
CCOc1ccccc1-n1c(SCC(=O)Nc2ccc(CC)cc2)nc2n[nH]c(C)c2c1=N,.,25*,0,4.9*,13%
O=C(O)c1cc(-c2ccccc2)nc2ccccc12,i,1,4,1,2%
COc1ccc(-n2nc3cc(C)c(NC(=O)CC(C)C)cc3n2)cc1,.,7,5,2.1*,6%
CC(=O)Nc1ccc(CN2CCN(c3cccc(C(F)(F)F)c3)CC2)cc1,i,3,43*,1.1,15%
CC1Cc2ccccc2N1C(=O)c1cc2c(=O)n3ccccc3nc2n1C (stereo unspecified),i,7,0,1.7,2%
c1ccc(Cn2ncc3c2ncn2nc(-c4ccncc4)nc32)cc1,i,4,5,1,4%
COC(=O)c1cc(Cc2ccc(N)c(C(=O)OC)c2)ccc1N,.,5,4,2.1*,5%
CC(C)Cc1nc2oc3c(NCc4cccnc4)ncnc3c2c2c1CCC2,i,16,11,2.6*,19%
COc1ccc2[nH]c(=O)c(CN(Cc3ccccc3OC)Cc3nnnn3CC3CCCO3)cc2c1 (stereo unspecified),i,7,3,2.3*,11%
CC(=O)c1ccc(S(=O)(=O)N(Cc2cc3cc4c(cc3[nH]c2=O)OCCO4)CC2CCCO2)cc1 (stereo unspecified),i,5,.,1.2,3%
Cc1nn(-c2ccccc2)c(N2CCCC2)c1/C=N/n1cnc2scc(-c3ccccc3)c2c1=O,i,5,0,3.5*,2%
FC(F)(F)c1ccc(N2CCOCC2)c(Nc2nc3ccccc3n3cnnc23)c1,i,2,4,2.5*,2%
CSC(=O)CC(=O)NC(=O)c1ccccc1,i,3,9,1,4%
